Data taken from PubChem BioAssay.
Where “and” joins values, the source holds several entries; their conditions need not be identical. Equal values may be shown once.

Assay: sensitizers of A549 cells to miR-34 induction, primary screen, imaging, A549 dox-inducible miR-34, nuclei and caspase counts (AID 1347080); also: test concentration not given here
Conditions: A549 miR-34 inducible, Hoechst nuclei count, 48 h; measured here: total cells with miR-34 induction; stronger effect = lower value

Row | Structure (SMILES) | cell count
1 | O=C(/C=C/c1c(C(=O)O)[nH]c2cc(Cl)cc(Cl)c12)Nc1ccccc1 | 8890
2 | C[C@H](NC(=O)c1sccc1OCc1ccc(Cl)cc1)c1ccccc1 | 4320
3 | CNC(=O)[C@H]1O[C@@H](n2cnc3c(NCc4cccc(I)c4)nc(Cl)nc32)[C@H](O)[C@@H]1O | 5880
4 | COc1cc(SC)ccc1C(=O)N1CCC(Cc2ccccc2)CC1 | 7280 and 6350
5 | N#C/C(=C(/N)Sc1ccc(N)cc1)c1ccccc1C(F)(F)F | 5510
6 | COc1ccc(-c2oc3cc(OC)ccc3c2C(=O)c2ccc(C#N)cc2)cc1 | 7250
7 | Oc1cc(O)cc(/C=C/c2ccc(O)c(O)c2)c1 | 9320 and 2290 and 7210
8 | O=Nc1c(-c2c(O)[nH]c3ccccc23)[nH]c2ccccc12 | 1220 and 814 and 1460
9 | CN(CCOc1ccc(-c2ccc3c(c2)OCO3)cc1C(C)(C)C)CC(=O)O | 7520
10 | FC(F)(F)c1ccc(/C=C/c2nc(COc3ccc(CCCCn4ccnn4)cc3)co2)cc1 | 4070
11 | C=CCc1cccc(/C=N/NC(=O)CN2CCN(Cc3ccccc3)CC2)c1O | 2970 and 4320 and 3830
12 | C[C@@H](N)C1CCC(C(=O)Nc2ccncc2)CC1 (stereo partly specified) | 4720 and 9420
13 | Cc1cccc(C#Cc2ccccc2)n1 | 8900 and 6820 and 7820
14 | Nc1nccc(-c2ccc3noc(-c4ccc(Cl)cc4)c3c2)n1 | 3770
15 | Nc1ncnc2c1ncn2[C@@H]1O[C@H](CO)C[C@H]1O | 9150
16 | NC(=O)c1ccc(-c2nc(-c3ccc4c(c3)OCCO4)c(-c3ccccn3)[nH]2)cc1 | 6010 and 7770
17 | CC(C)N(CCC(=O)c1ccc2ccccc2c1)Cc1ccccc1 | 10100 and 6810 and 7420
18 | COc1ccc(Nc2nccc(NCCO)n2)cc1 | 6220 and 9200

Row | Structure (SMILES) | cell count
19 | CC(C)(C)/[N+]([O-])=C/c1ccc(S(=O)(=O)O)cc1S(=O)(=O)O | 7460
20 | CC(C)c1onc(-c2c(Cl)cccc2Cl)c1COc1ccc(/C=C/c2cccc(C(=O)O)c2)c(Cl)c1 | 5590
21 | COc1cc2c(cc1O)CC[C@@H]1[C@@H]2CC[C@]2(C)[C@@H](O)CC[C@@H]12 | 2600 and 1620
22 | Cc1ccccc1C(=O)c1ccc(Nc2ccc(Br)cc2N)cc1Cl | 6770
23 | N#C/C(=C\c1ccc(O)c(O)c1)C(=O)NCc1ccccc1 | 2450 and 8410
24 | CCOC(=O)C(C)Oc1cccc2c(=O)n(CC(=O)Nc3ccc4c(c3)OCCO4)ccc12 (stereo unspecified) | 8970 and 6830
25 | CC(C)C[C@@H](C(=O)N[C@H](C(=O)OC1CCCC1)c1ccccc1)[C@H](O)C(=O)NO | 7280
26 | O=c1ncccn1[C@@H]1O[C@H](CO)[C@@H](O)[C@H]1O | 7460
27 | Clc1ccc(-c2nc3sccn3c2/C=N/OCc2ccc(Cl)c(Cl)c2)cc1 | 4600 and 7870
28 | O=S(=O)(NCCNC/C=C/c1ccc(Br)cc1)c1cccc2cnccc12 | 2930 and 6810
29 | Oc1ccc(Nc2nc(-c3ccc(Cl)cc3)cs2)cc1 | 4850 and 4920 and 2840
30 | CCCC[C@@H](C=O)NC(=O)[C@H](CC(C)C)NC(=O)OCc1ccccc1 | 6040 and 7590
31 | O=C(c1ccc(Nc2nccc(-c3cc4ccccc4s3)n2)cc1)N1CCC(N2CCCC2)CC1 | 3590 and 394
32 | Cc1ccc(S(=O)(=O)/C=C/C#N)cc1 | 1120 and 1020 and 904
33 | CC(C)(Sc1ccc(CCN(CCCCC2CCCCC2)C(=O)NC2CCCCC2)cc1)C(=O)O | 8520 and 5920 and 7310
34 | C[C@H](NC(=O)Cc1cc(F)cc(F)c1)C(=O)N[C@H](C(=O)OC(C)(C)C)c1ccccc1 | 8110
35 | Cc1ccc(NC(=O)c2cccc(N(C)C)c2)cc1NC(=O)c1ccc(O)cc1 | 2990 and 8110 and 7940
36 | O=C(O)Cc1cccc(OCCCN(Cc2cccc(C(F)(F)F)c2Cl)CC(c2ccccc2)c2ccccc2)c1 | 7570 and 3160
